PubChem BioAssay (NCI)
Values joined by “and” are separate entries in the source; they are usually repeats but may differ in a detail not shown here. Equal entries are not always repeated. This is part of a sample that, as a whole, favours compounds with a hit. Of some 83,000 tested, about 20% had one in any assay.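 Cells were grown in 96-well plates and exposed to the test compound at a single concentration for 48 hours; results are reported as percent growth, with values below 10 considered active.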 Active and inactive are the calls of the source.

Assays:
Assay in all cases: NCI-60 one-dose screen, 48 h (100 = growth as untreated, 0 = no growth, -100 = all killed)
Settings in all cases: 10 µM unless noted
HCT-15 colon = test system: HCT-15 colon
HT29 colon = test system: HT29 colon
SNB-75 CNS = test system: SNB-75 CNS
SNB-19 CNS = test system: SNB-19 CNS
U251 CNS = test system: U251 CNS
PC-3 prostate = test system: PC-3 prostate
SK-MEL-5 melanoma = test system: SK-MEL-5 melanoma
UACC-62 melanoma = test system: UACC-62 melanoma
LOX IMVI melanoma = test system: LOX IMVI melanoma
SK-MEL-28 melanoma = test system: SK-MEL-28 melanoma

Measured: growth

COc1ccc(Oc2nc(Nc3ccc(N4CCOCC4)cc3)ncc2NC(=O)c2cccc(C(F)(F)F)c2)cc1
inactive: HCT-15 colon 58.6% | HT29 colon 42.2% | SNB-75 CNS 82.3% | SNB-19 CNS 87.5% | U251 CNS 69.3% | PC-3 prostate 53.7% | SK-MEL-5 melanoma 92.2% | UACC-62 melanoma 78.4% | LOX IMVI melanoma 52.4% | SK-MEL-28 melanoma 99.5%

COc1ccc(-c2cc(-c3cccc(Cl)c3)c(C#N)c(=O)[nH]2)c(OC)c1
inactive: HCT-15 colon 97.7% | HT29 colon 118% | SNB-75 CNS 72.7% | SNB-19 CNS 94.2% | U251 CNS 96.4% | PC-3 prostate 92.3% | SK-MEL-5 melanoma 94.2% | UACC-62 melanoma 90.7% | LOX IMVI melanoma 101% | SK-MEL-28 melanoma 92.2%

O=C1/C(=C/c2cn(-c3ccccc3)nc2-c2ccccc2)SC(=S)N1c1ccc(Cl)cc1
inactive: HCT-15 colon 73% | HT29 colon 99.1% | SNB-75 CNS 90.4% | SNB-19 CNS 71.9% | U251 CNS 57.2% | PC-3 prostate 56.8% | SK-MEL-5 melanoma 78.5% | UACC-62 melanoma 57.5% | LOX IMVI melanoma 63.3% | SK-MEL-28 melanoma 73.5%

Cc1ccc(S(=O)(=O)Nc2cc(Sc3ccccc3)c(O)c3ccccc23)cc1
inactive: HCT-15 colon 91.9% | HT29 colon 120% | SNB-75 CNS 98.4% | SNB-19 CNS 105% | U251 CNS 16.1% | PC-3 prostate 34.6% | SK-MEL-5 melanoma 41.8% | UACC-62 melanoma 42.9% | SK-MEL-28 melanoma 84.8%
active: LOX IMVI melanoma 2.72%

CC(=O)Nc1c(I)c(NC(C)=O)c(I)c(C(=O)O)c1I
inactive: HCT-15 colon 98.5% and 131% | HT29 colon 108% and 118% | SNB-75 CNS 82% and 124% | SNB-19 CNS 107% | U251 CNS 102% and 106% | PC-3 prostate 88.2% and 101% | SK-MEL-5 melanoma 103% and 105% | UACC-62 melanoma 105% and 119% | LOX IMVI melanoma 95.8% and 111% | SK-MEL-28 melanoma 115% and 108%

C=CCN1C=CC(=O)[C@H](O[Si](C)(C)C(C)(C)C)[C@@H]1/C=C/c1ccccc1
active: HCT-15 colon -70.7% [100 µM] | HT29 colon -73% [100 µM] | SNB-75 CNS -87.9% [100 µM] | SNB-19 CNS -92% [100 µM] | U251 CNS -39.6% [100 µM] | PC-3 prostate -76.2% [100 µM] | SK-MEL-5 melanoma -84.9% [100 µM] | UACC-62 melanoma -78.2% [100 µM] | LOX IMVI melanoma -43.9% [100 µM] | SK-MEL-28 melanoma -68.2% [100 µM]

CCCc1cc(C(N)=S)ccn1
inactive: HCT-15 colon 102% | HT29 colon 97.6% | SNB-75 CNS 103% | SNB-19 CNS 115% | U251 CNS 103% | PC-3 prostate 98.3% | SK-MEL-5 melanoma 107% | UACC-62 melanoma 108% | LOX IMVI melanoma 96.7% | SK-MEL-28 melanoma 116%

COc1ccc(C(=O)N/N=C/c2ccc(O)cc2O)cc1Nc1ccnc(C(F)(F)F)c1
active: UACC-62 melanoma 1.67% | LOX IMVI melanoma 8.4%
inactive: HCT-15 colon 40.1% | HT29 colon 37.4% | SNB-75 CNS 26.4% | SNB-19 CNS 34.2% | U251 CNS 28.3% | PC-3 prostate 64.5% | SK-MEL-5 melanoma 24.2% | SK-MEL-28 melanoma 42.9%

O=C1/C(=C/c2cn(-c3ccccc3)nc2-c2ccccc2)SC(=S)N1c1ccccc1
inactive: HCT-15 colon 101% | HT29 colon 108% | SNB-75 CNS 97.2% | SNB-19 CNS 93.4% | U251 CNS 103% | PC-3 prostate 77.9% | SK-MEL-5 melanoma 98.9% | UACC-62 melanoma 87.5% | LOX IMVI melanoma 86.8% | SK-MEL-28 melanoma 97.4%
